# Assay outcomes from PubChem.
# WRN inhibitor: inhibitors of human WRN helicase; AID 651768; WRN helicase unwinding, fluorescent forked duplex, kinetic; Potency, µM (series often up to 114 µM), for inactives: top-dose activity change, negative = inhibition, actives largely listed as inhibitors; Q14191; actives 0.46% (n = 360,000); further: potency means the concentration at half of the fitted maximal effect; on the % scale 0 is the no-effect control and ±100 the full control effect; nearly all actives have a fitted effect of over 55% in size
#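 WRN at 20 nM final preincubated with compound 15 min at room temperature; reaction started with 100 nM fluorophore/quencher forked duplex oligonucleotide and 2 mM ATP final. Unwinding followed kinetically by red fluorescence (ex 525, em 598 nm).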
# PI5P4K alpha inh: PI5P4K alpha (human) kinase inhibition; P48426; PI5P4Kalpha enzyme, ADP-Glo luminescence, 60 min; active compounds read low; max response, %; actives 1.2% (n = 330,000); AID 652105; active means max response of -50% or lower; inconclusive means between -30% and -50%; inactive means -30% or higher; further: value at the top dose of about 77 µM; on the % scale 0 is the no-effect control and ±100 the full control effect
#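 ADP-Glo luminescence end-point after a 60 min room-temperature kinase reaction. PI5P4Kalpha and substrate in HEPES pH 7.4 buffer with EGTA, 0.1% CHAPS and 5% DMSO; ATP at 5 microM final.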
# Pol beta inh: blocks human DNA polymerase beta activity. P06746. Pol beta primer extension/strand displacement, fluorescence kinetic. Potency, µM (top dose mostly 114 µM), inactives show at the top dose activity change, negative = inhibition, usual class: inhibitors. actives 1.3% (n = 340,000). AID 485314; further: potency means the concentration at half of the fitted maximal effect; on the % scale 0 is the no-effect control and ±100 the full control effect
#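 Values derive from four-parameter Hill fits of normalized kinetic data: reads at 0 and 10 min following addition of 50 nM substrate to 10 nM Pol beta preincubated 15 min with compound.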
# POLK inh: inhibitors of human DNA polymerase kappa. purified Pol kappa, fluorescent DNA synthesis assay, 10 min. Potency, µM (series often up to 107 µM), for inactives: at the highest dose activity, negative = inhibition, most hits filed as inhibitors. actives 0.53% (n = 400,000). AID 588579; further: potency means the concentration at half of the fitted maximal effect; on the % scale 0 is the no-effect control and ±100 the full control effect
#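 Readout: fluorescence, taken kinetically at 0 and 10 min. Conditions: 10 nM Pol kappa, 15 min RT compound preincubation, 50 nM substrate final. Controls: enzyme-free buffer wells.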
# Pol iota inh: blocks human DNA polymerase iota activity; Potency, µM (titrated, usually from 115 µM), without a hit: at the top dose activity, negative = inhibition, usual class: inhibitors; Q9UNA4; actives 1% (n = 390,000); Pol iota fluorescent replication assay, 10 min; further: potency means the concentration at half of the fitted maximal effect
# Target sequence (Q9UNA4 whole entry, looked up): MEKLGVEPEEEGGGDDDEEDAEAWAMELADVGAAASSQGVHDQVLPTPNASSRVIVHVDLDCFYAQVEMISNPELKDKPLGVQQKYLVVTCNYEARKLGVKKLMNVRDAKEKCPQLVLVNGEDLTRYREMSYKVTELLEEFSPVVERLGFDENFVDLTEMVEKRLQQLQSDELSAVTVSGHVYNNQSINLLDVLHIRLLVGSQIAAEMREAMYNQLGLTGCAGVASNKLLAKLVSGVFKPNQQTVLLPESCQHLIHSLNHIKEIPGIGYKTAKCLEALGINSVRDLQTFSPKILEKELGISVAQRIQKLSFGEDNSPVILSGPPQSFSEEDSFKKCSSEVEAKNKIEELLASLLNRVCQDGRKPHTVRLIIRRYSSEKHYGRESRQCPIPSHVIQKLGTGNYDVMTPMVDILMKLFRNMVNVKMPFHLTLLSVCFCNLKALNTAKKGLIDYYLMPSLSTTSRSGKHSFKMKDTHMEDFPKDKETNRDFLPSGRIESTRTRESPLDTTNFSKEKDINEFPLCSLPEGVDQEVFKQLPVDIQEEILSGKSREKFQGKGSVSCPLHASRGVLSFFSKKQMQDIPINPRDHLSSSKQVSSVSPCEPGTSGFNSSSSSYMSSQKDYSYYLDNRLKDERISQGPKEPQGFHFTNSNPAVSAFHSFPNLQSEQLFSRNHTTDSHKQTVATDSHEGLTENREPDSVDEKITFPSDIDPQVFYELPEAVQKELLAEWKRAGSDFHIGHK
#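 Pol iota at 10 nM preincubated 15 min with compounds at room temperature; reaction started with fluorescent substrate, 50 nM final. Fluorescence read kinetically at 0 and 10 min; buffer-only wells as negative control.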
# POLH inh: inhibitors of human DNA polymerase eta. recombinant Pol eta, fluorescent DNA replication assay. Potency, µM (doses to about 114 µM), inactives show at the top dose activity change, negative = inhibition, most hits filed as inhibitors. actives 1.2% (n = 390,000). AID 588591; further: potency means the concentration at half of the fitted maximal effect; on the % scale 0 is the no-effect control and ±100 the full control effect
#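 Pol eta at 10 nM preincubated with compounds 15 min at room temperature; reaction started with fluorescent substrate (50 nM final) and read kinetically at 0 and 10 min.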
# * = called active by the depositor; ? = inconclusive; nt = no result given; [ ] = dose if it differs, or a comment. An excerpt weighted towards active compounds, which were near 2.8% of everything screened. Unless noted, the call rests on the fitted dose curve; in most records, active means well fitted curve in the direction sought with a large enough effect; inconclusive means small, poorly fitted or top-dose-only effect, or another doubt; inactive means no such curve, though single readings can be large; an effect the other way counts as inactive or inconclusive.
SMILES,WRN inhibitor,PI5P4K alpha inh,Pol beta inh,POLK inh,Pol iota inh,POLH inh
O=C(NCC(c1cccnc1)N1CCN(Cc2ccccc2)CC1)C(=O)Nc1ccc(Cl)cc1 (centres undefined),nt,nt,-9.3%,-1.7%,-8.9%,-6.9%
COc1ccc2[nH]c3nc(SCC(=O)Nc4cccc(NC(C)=O)c4)nnc3c2c1,-11.0%[11.6 µM],-0.6,35.5µM*,-19.8%,?,0.2%
COc1cc(/C=C2/C(=O)NN(c3cccc(F)c3)C2=O)ccc1OC(=O)c1ccco1,50.1µM*,-25.6,?,-6.8%,?,?
COc1cc2c(cc1OC)C(c1cc(-c3cc(Cl)ccc3Cl)oc1C)=NCC2,nt,nt,nt,-9.4%,-14.3%,nt
CCOC(=O)c1sc2nc(C)n(CC(=O)Nc3cccc(Cl)c3)c(=O)c2c1C,nt,nt,-13.4%,-12.1%,?,9.3%
COc1ccc2c(c1)-c1nc(/N=C/c3ccccc3O)sc1CC2,3.4%,-6.7,0.1%,-12.0%,12.4%,-17.4%
CCOc1ccc2oc(C(=O)NNC(=O)c3ccccc3O)c(C)c2c1,0.7%[11.6 µM],-13.3,nt,-23.3%,?,79.4µM*
CCc1cccc(C)c1NS(=O)(=O)c1c(C(=O)N2CCC(C)CC2)c(C)n(C)c1C,nt,nt,9.6%,-12.0%[60.1 µM],16.7%,-12.9%
O=C(OCC(=O)N1CCN(c2ccccc2)CC1)c1ccc2ncsc2c1,-13.5%,-24.1,89.1µM*,-39.7%,?,?
CCC(C)[C@H](NC(=O)C1CCC(CNC(=O)[C@@H]2CCCN2C(=O)OC(C)(C)C)CC1)C(=O)O (some centres undefined),0.1%,-0.1,0.224µM*,2.3%,-1.5%,6.9%
CC(C)CN(C(=O)COC(=O)C12CC3CC(CC(C3)C1)C2)c1c(N)n(Cc2ccccc2)c(=O)[nH]c1=O,3.4%,1.1,nt,-7.7%,?,-4.2%
Cc1ccc(C2CC(=O)Oc3cc4c(cc32)OCO4)cc1 (centres undefined),nt,nt,nt,44.7µM*,nt,nt
C=CCn1c(NS(=O)(=O)c2ccccc2)c(S(=O)(=O)c2ccc(C)cc2)c2nc3ccccc3nc21,-14.4%,7.4,?,4.8%,3.16µM*,89.1µM*
CCOc1ccc(C(=O)Nc2cccc(NC(=O)c3ccc(C(C)(C)C)cc3)c2)cc1Br,nt,nt,10.6%,2.3%,5.6%,-8.0%
CCOc1ccc(-c2nnc(SCc3nc4ccccc4[nH]3)n2N)cc1,-4.9%,-0.9,50.1µM*,0.4%,?,-6.1%
C=CCn1c(O)c(N=NC(=O)CNC(=O)/C=C/c2ccc(OC)cc2)c2ccccc21,-6.5%,2.4,38.9%,-12.6%,15.5%,9.7%
COc1ccc(S(=O)(=O)NNc2nc(C)cc(C)n2)cc1[N+](=O)[O-],0.7%,7.5,11.1%,-5.4%,36.6%,-0.7%
CCN1CCN(c2ncnc3c2cnn3-c2ccc(F)cc2)CC1,nt,nt,2.0%,-11.7%[60.1 µM],39.8%,-13.2%
C=CCNC(=O)N1C2=NC(C(=O)OC)=C(C(=O)OC)[C@@H]3N(Cc4ccccc4)c4ccccc4[C@]23C[C@H]1C(=O)OC,-3.6%,-0.5,nt,5.1%,-2.5%,-0.8%
Cc1ccc(CNC(=O)CN2C(=O)CCc3cc(S(=O)(=O)N4CCCCC4)ccc32)cc1,nt,nt,-27.7%,-9.5%[60.1 µM],2.5%,-14.0%
Cc1ccc(-c2nc3cc(Cl)ccc3o2)cc1NC(=O)c1cc2ccccc2o1,nt,nt,1.5%,-39.0%,-19.9%,-6.4%
CCOc1ccc(CCNC(=O)c2cc3cc4cc(OC)ccc4nc3s2)cc1OCC,nt,nt,14.1µM*,-28.8%,-3.6%,-11.3%
COc1ccc(N2CC(C(=O)Nc3ccc(S(=O)(=O)Nc4nccs4)cc3)CC2=O)c(OC)c1 (centres undefined),1.7%,-15.8,nt,?,?,50.1µM*
Cc1ccc(-c2nn3c(C)nnc3s2)cc1NC(=O)c1ccc(-c2cccc(Cl)c2)o1,50.1µM*,-52.5*,7.08µM*,-24.5%,31.6µM*,?
CCN(c1ccccc1)S(=O)(=O)c1cc(C(=O)OC(C)C(=O)Nc2ccc3c(c2)OCCO3)ccc1C (centres undefined),-9.6%[11.6 µM],-27.4,10µM*,?,?,?
SMILES,WRN inhibitor,PI5P4K alpha inh,Pol beta inh,POLK inh,Pol iota inh,POLH inh
COc1ccc(N2CSC3=C(C#N)C(c4cccs4)CC(=O)N3C2)cc1 (centres undefined),8.1%,nt,28.2µM*,-5.1%,4.4%,0.8%
COc1ccc(CCN(C)C(=O)C2CCN(Cc3ccc(C)cc3)CC2)cc1OC,0.5%,-7.8,-12.2%,10.6%,34.3%,-2.8%
Cc1c(Cl)cc(-n2cnnn2)cc1[N+](=O)[O-],6.3%,1.9,24.3%,3.3%,-7.6%,-6.4%
CC(=O)c1ccc(N2CCN(S(=O)(=O)c3ccc4c(c3)CC(=O)N4)CC2)cc1,1.0%[11.6 µM],-14.0,43.2%,-20.9%,46.6%,-0.6%
COC(=O)CCC(=O)OC1(C)C(=O)C=C2C=C(C3CC3)N(CCCOC(C)C)C=C2C1=O (centres undefined),-3.0%[57.1 µM],-3.1,22.4%,-33.4%,?,89.1µM*
CN(C)c1ccc(/C=C/C(=O)c2cc(Cl)ccc2O)cc1,50.1µM*,24.1,26.8%,-8.4%,-17.9%,?
FC(F)(F)c1cc(-c2ccco2)nc(NCc2ccco2)n1,-7.0%[11.6 µM],?,?,?,?,50.1µM*
O=C1Nc2cc(C(=O)NCCCN3CCCC3)ccc2S/C1=C/c1cccc(Cl)c1,13.3%,-51.4*,nt,nt,nt,-3.9%
Cc1nn(C)c2c1c(-c1ccccc1)cc(=O)n2Cc1ccc(Cl)cc1,nt,nt,32.5%,?,0.9%,-8.5%
COc1ccc(OC)c(CC(NC(C)=O)C(=O)NC2CCN(S(=O)(=O)c3ccc(NC(C)=O)cc3)CC2)c1 (centres undefined),8.0%,3.7,27.0%,5.6%,18.5%,-3.2%
Cc1cccc(NC(=O)CNC(=O)CSc2ncccn2)c1C,1.8%,8.2,nt,-8.9%,17.8%,-18.9%
NC(=O)c1ccc(NC(=O)COC(=O)CCN=C2NS(=O)(=O)c3ccccc32)cc1,0.4%,3.5,nt,-3.9%,22.2%,-18.6%
O=c1c(S(=O)(=O)c2ccc(Cl)cc2)cn(Cc2ccc(F)cc2)c2ccc(F)cc12,nt,nt,6.8%,?,79.4µM*,-21.4%
COc1ccc(C(C(=O)Nc2c(C)cccc2C)n2c(=O)c(-c3ccco3)nc3ccccc32)cc1 (centres undefined),-4.0%,?,nt,nt,nt,nt
O=C(CCCOc1ccccc1)Nc1nnc(C2CCCO2)s1 (centres undefined),-12.9%,?,31.6µM*,?,?,?
CC(C)(C)S(=O)(=O)/C(C#N)=C/c1cccn1S(=O)(=O)c1ccccc1,-12.9%,3.5,nt,nt,nt,nt
